“And” between values parts separate entries of the source, which are not always exact repeats. Equal values may be shown once. Results filed as inconclusive are left out. The source made the active and inactive calls. Unless noted, the call rests on the fitted dose curve; in most records, active means well fitted curve in the direction sought with a large enough effect in the repeat runs; inconclusive means weak or mixed curves; inactive means no such curve, though single readings can be large; an effect the other way counts as inactive or inconclusive.
Tests used:
[1] = qHTS assay to identify small molecule agonists of the hypoxia (HIF-1) signaling pathway - cell viability counter screen (AID 1224844; calls by dose curve; further: nearly all actives have a fitted effect of over 50% in size)
Outline: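 Multiplexed with the HRE beta-lactamase assay, this viability read used CellTiter-Glo luminescence (30 min, RT) on HRE-bla ME-180 cells treated 17 hrs with compounds in 0.5% dialyzed FBS medium.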

[2] = qHTS assay to identify small molecule agonists of H2AX (AID 1224845; active means well fitted activation curve with a large enough effect in the signal ratio in the repeat runs, not every such curve was filed as active; the % refers to the signal ratio)
Outline: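 Wild-type CHO-K1 cells, plated overnight, exposed 3hr at 37C to 15 concentrations (0.76% DMSO final). Lysed, then HTRF anti-pH2AX (S139) cryptate and anti-H2AX-d2 antibodies, 24 hr room temperature; 665/620 nm emission read.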

[3] = qHTS assay to identify small molecule agonists of the hypoxia (HIF-1) signaling pathway (AID 1224846; active means well fitted activation curve with a large enough effect in the signal ratio in the repeat runs, not every such curve was filed as active; the % refers to the signal ratio)
Outline: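 Hypoxia-pathway activation was scored as increased beta-lactamase from an HRE-controlled reporter in ME-180 cells; plated at 2,000 cells per well with 0.5% dialyzed FBS, they were exposed 17 hrs to compounds and then given CCF4-AM.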

[4] = qHTS assay to identify small molecule agonists of H2AX - cell viability counter screen (AID 1224847; calls by dose curve; further: top concentration of the series differs between compounds; nearly all actives have a fitted effect of over 30% in size)
Outline: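 Cytotoxicity counter screen in wild-type CHO-K1 cells: a 3 hr compound treatment at 37C across 15 concentrations, followed by CellTiter-Glo luminescence to gauge viable cells.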

[5] = qHTS assay to identify small molecule antagonists of the estrogen related receptor (ERR) signaling pathway from Tox21 library (AID 1224848); further: nearly all actives have a fitted effect of over 50% in size
Outline: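 Luminescent reporter read-out (ONE-Glo) from NTP's ERR cell line after 18 h treatment at 37 C with DMSO-dissolved Tox21 compounds; cells pre-plated 6 h beforehand at 2,000 per well.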

[6] = qHTS assay to identify small molecule agonists of the estrogen related receptor (ERR) signaling pathway from Tox21 library (AID 1224849; calls by dose curve; further: nearly all actives have a fitted effect of over 15% in size); conditions: ERR reporter cell line, ONE-Glo luciferase, 18 h
Outline: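 Six hours post-seeding at 37 C/5% CO2, ERR cells receive DMSO-solubilised compounds; after 18 h at 37 C, ONE-Glo reagent is applied and luminescence recorded.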

[7] = qHTS RealTime-Glo MT Cell Viability Assay in HepG2 cells - 24 hour (AID 1224867); further: nearly all actives have a fitted effect of over 50% in size
Outline: (§1)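 Compound treatment began 5 h after plating HepG2 cells (600/well) with NanoLuc luciferase and prosubstrate. Plates stayed at 37 C for 40 h; luminescence was captured at six time points, 0 h through 40 h.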

[8] = qHTS RealTime-Glo MT Cell Viability Assay in HEK293 cells - 32 hour (AID 1224868); further: top concentration of the series differs between compounds; nearly all actives have a fitted effect of over 50% in size
Outline: (§2)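 Quantitative high-throughput screen of the Tox21 10K library in HEK293: cells and RealTime-Glo reagents plated together, compound added at 5 h, luminescence monitored through 40 h at 37 C.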

[9] = A CellTox Green Cytotoxicity Assay to monitor cytotoxicity in HEK293 cells - 0 hour (AID 1224869); further: nearly all actives have a fitted effect of over 50% in size
Outline: (§3)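 Seeding of HEK293 cells together with cytotoxicity dye preceded a 5 h incubation at 37 C/5% CO2. Test compounds in DMSO were then added and fluorescence monitored across 40 h.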

[10] = qHTS RealTime-Glo MT Cell Viability Assay in HepG2 cells - 40 hour (AID 1224870); further: nearly all actives have a fitted effect of over 50% in size
Outline: (§4)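 HepG2 cells (600/well) mixed with RealTime-Glo MT reagent, settled 5 h at 37 C/5% CO2 before compound addition. Nonlytic NanoLuc luminescence from viable-cell prosubstrate reduction read repeatedly during 40 h treatment at 37 C.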

[11] = A CellTox Green Cytotoxicity Assay to monitor cytotoxicity in HEK293 cells - 40 hour (AID 1224871); further: nearly all actives have a fitted effect of over 45% in size
Outline: as §3

[12] = qHTS RealTime-Glo MT Cell Viability Assay in HEK293 cells - 16 hour (AID 1224872)
Outline: as §2

[13] = qHTS RealTime-Glo MT Cell Viability Assay in HepG2 cells - 8 hour (AID 1224873); further: nearly all actives have a fitted effect of over 55% in size
Outline: as §4

[14] = qHTS RealTime-Glo MT Cell Viability Assay in HEK293 cells - 40 hour (AID 1224874); conditions: RealTime-Glo luminescence; max response: hits give low values; further: nearly all actives have a fitted effect of over 50% in size
Outline: (§5)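 Tox21 screen in HEK293 using RealTime-Glo MT chemistry, with cells and reagent co-dispensed. Luminescence proportional to viable cell number was captured at intervals during 40 h compound exposure at 37 C.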

[15] = A CellTox Green Cytotoxicity Assay to monitor cytotoxicity in HEK293 cells - 24 hour (AID 1224875); further: nearly all actives have a fitted effect of over 45% in size
Outline: as §3

[16] = A CellTox Green Cytotoxicity Assay to monitor cytotoxicity in HepG2 cells - 16 hour (AID 1224876); further: nearly all actives have a fitted effect of over 45% in size
Outline: (§6)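 Nonlytic assay: viable cells exclude the dye, so fluorescence scales with cell death. HepG2 at 600 cells/well, compounds added after 5 h, signal read across 40 h.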

[17] = qHTS RealTime-Glo MT Cell Viability Assay in HepG2 cells - 32 hour (AID 1224877); further: nearly all actives have a fitted effect of over 55% in size
Outline: as §1

[18] = A CellTox Green Cytotoxicity Assay to monitor cytotoxicity in HepG2 cells - 24 hour (AID 1224878); further: nearly all actives have a fitted effect of over 45% in size
Outline: as §6

[19] = A CellTox Green Cytotoxicity Assay to monitor cytotoxicity in HepG2 cells - 40 hour (AID 1224879); further: nearly all actives have a fitted effect of over 40% in size
Outline: as §6

[20] = qHTS RealTime-Glo MT Cell Viability Assay in HEK293 cells - 0 hour (AID 1224880)
Outline: as §5
On the % scale 0 is the no-effect control and ±100 the full control effect.

CN=C(NC#N)NCCSCc1nc[nH]c1C
inactive: Potency [1] | Potency [2] | outcome [3] | Potency [4] | Potency [5] | activity change, positive = activation ([6]; at 92.4 µM (top of the series)) 2.07% | Potency [7] | Potency [8] | Potency [9] | Potency [10] | Potency [11] | Potency [12] | Potency [13] | max response [14] 4.13% and 1.71% | Potency [15] | Potency [16] | Potency [17] | Potency [18] | Potency [19] | Potency [20]

O=C(O)Cc1c[nH]c2ccccc12
inactive: Potency [1] | Potency [2] | outcome [3] | Potency [4] | Potency [5] | activity change, positive = activation ([6]; at 92.4 µM (top of the series)) 5.71% and 6.87% | Potency [7] | Potency [8] | Potency [9] | Potency [10] | Potency [11] | Potency [12] | Potency [13] | max response [14] 12.4% and 16.9% | Potency [15] | Potency [16] | Potency [17] | Potency [18] | Potency [19] | Potency [20]

CC(=O)Nc1ccc(CC(=O)O)cc1
inactive: Potency [1] | Potency [2] | outcome [3] | Potency [4] | Potency [5] | activity change, positive = activation ([6]; at 42.5 µM (top of the series)) -1.58% | activity change, positive = activation ([6]; at 92.4 µM (top of the series)) 9.59% | Potency [7] | Potency [8] | Potency [9] | Potency [10] | Potency [11] | Potency [12] | Potency [13] | max response [14] -18.8% and 1.34% | Potency [15] | Potency [16] | Potency [17] | Potency [18] | Potency [19] | Potency [20]

CCCOCC(C)O (stereo unspecified)
inactive: Potency [1] | Potency [2] | outcome [3] | Potency [4] | Potency [5] | activity change, positive = activation ([6]; at 92.4 µM (top of the series)) 5.9% and 6.38% | Potency [7] | Potency [8] | Potency [9] | Potency [10] | Potency [11] | Potency [12] | Potency [13] | max response [14] 6.7% and -0.928% | Potency [15] | Potency [16] | Potency [17] | Potency [18] | Potency [19] | Potency [20]

CCCCCC(C)=O
inactive: Potency [1] | Potency [2] | outcome [3] | Potency [4] | Potency [5] | activity change, positive = activation ([6]; at 92.4 µM (top of the series)) 9.83% and 4.6% | Potency [7] | Potency [8] | Potency [9] | Potency [10] | Potency [11] | Potency [12] | Potency [13] | Potency [15] | Potency [16] | Potency [17] | Potency [18] | Potency [19] | Potency [20]

Cc1cc(C)c(O)c(C)c1
inactive: Potency [1] | Potency [2] | outcome [3] | Potency [4] | Potency [5] | activity change, positive = activation ([6]; at 92.4 µM (top of the series)) 10.5% and 2.09% | Potency [7] | Potency [8] | Potency [9] | Potency [10] | Potency [11] | Potency [12] | Potency [13] | Potency [15] | Potency [16] | Potency [17] | Potency [18] | Potency [19] | Potency [20]

NCCNCCNCCN
inactive: Potency [1] | Potency [2] | outcome [3] | Potency [4] | Potency [5] | activity change, positive = activation ([6]; at 42.5 µM (top of the series)) 0.597% | Potency [7] | Potency [8] | Potency [9] | Potency [10] | Potency [11] | Potency [12] | Potency [13] | max response [14] 2.02% and 3.6% | Potency [15] | Potency [16] | Potency [17] | Potency [18] | Potency [19] | Potency [20]

CC(C)(CO)CO
inactive: Potency [1] | Potency [2] | outcome [3] | Potency [4] | Potency [5] | activity change, positive = activation ([6]; at 92.4 µM (top of the series)) 2.96% and 5.63% | Potency [7] | Potency [8] | Potency [9] | Potency [10] | Potency [11] | Potency [12] | Potency [13] | Potency [15] | Potency [16] | Potency [17] | Potency [18] | Potency [19] | Potency [20]

C1CCCNCC1
inactive: Potency [1] | Potency [2] | outcome [3] | Potency [4] | Potency [5] | activity change, positive = activation ([6]; at 92.4 µM (top of the series)) 1.64% and -2.2% | Potency [7] | Potency [8] | Potency [9] | Potency [10] | Potency [11] | Potency [12] | Potency [13] | max response [14] 6.44% and 0.666% | Potency [15] | Potency [16] | Potency [17] | Potency [18] | Potency [19] | Potency [20]

Cc1cc(C)cc(O)c1
inactive: Potency [1] | Potency [2] | outcome [3] | Potency [4] | Potency [5] | activity change, positive = activation ([6]; at 92.4 µM (top of the series)) 8.03% and 0.796% | Potency [7] | Potency [8] | Potency [9] | Potency [10] | Potency [11] | Potency [12] | Potency [13] | Potency [15] | Potency [16] | Potency [17] | Potency [18] | Potency [19] | Potency [20]

CC(=O)OCCC(C)C
inactive: Potency [1] | Potency [2] | outcome [3] | Potency [4] | Potency [5] | activity change, positive = activation ([6]; at 92.4 µM (top of the series)) 1.01% and 5.99% | Potency [7] | Potency [8] | Potency [9] | Potency [10] | Potency [11] | Potency [12] | Potency [13] | max response [14] 3.8% and 7.54% | Potency [15] | Potency [16] | Potency [17] | Potency [18] | Potency [19] | Potency [20]

O=C1OC(=O)c2c(Cl)c(Cl)c(Cl)c(Cl)c21
inactive: Potency [1] | Potency [2] | outcome [3] | Potency [4] | Potency [5] | activity change, positive = activation ([6]; at 92.4 µM (top of the series)) -24.8% | Potency [7] | Potency [8] | Potency [9] | Potency [10] | Potency [11] | Potency [12] | Potency [13] | Potency [15] | Potency [16] | Potency [17] | Potency [18] | Potency [19] | Potency [20]

C[n+]1ccn(CCO)c1
inactive: Potency [1] | Potency [2] | outcome [3] | Potency [4] | Potency [5] | activity change, positive = activation ([6]; at 92.4 µM (top of the series)) 4.16% and -3.23% | Potency [7] | Potency [8] | Potency [9] | Potency [10] | Potency [11] | Potency [12] | Potency [13] | max response [14] 6.1% and 16.8% | Potency [15] | Potency [16] | Potency [17] | Potency [18] | Potency [19] | Potency [20]

Reference: PubChem BioAssay (Tox21)
